Results published in PubChem BioAssay AID1159580 (chemical genetic matrix, 2015).
About 2,000 (36%) of roughly 5,500 compounds were called active. Roughly 18% stayed inconclusive and do not appear here. Cut-off read from the data, not from the text of the source: active = normalized growth mostly below about 0.91 (no sharp cut-off); inconclusive = no clear call, values can overlap the other calls; inactive = mostly above about 0.92. This is one part of the list.

Assay: chemical genetic growth profiling, strain panel (AID 1159580);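 note: tested at 20 µM; growth read once vehicle control cultures reached saturation at 30 °C; 1 = growth at the plate median or of vehicle wells; lower values mean less growth of the strain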
Conditions: S. cerevisiae deletion strains, growth OD

Measured: normalized growth

CC(=O)Oc1ccc(Cl)c2cccnc12
active: locus YAL013W, strain DEP1, hits give low values 0.0553 | locus YAL021C, strain ccr4, hits give low values 0.069 | locus YAL026C, strain drs2, hits give low values 0.0608 | locus YAL030W, strain snc1, hits give low values 0.0564 | locus YBL061C, strain skt5, hits give low values 0.0591 | locus YBR009C, strain hhf1, hits give low values 0.0605 | locus YBR021W, strain FUR4, hits give low values 0.0898 | locus YBR023C, strain chs3, hits give low values 0.0596 | locus YBR171W, strain sec66, hits give low values 0.0822 | locus YBR229C, strain ROT2, hits give low values 0.0477 | locus YBR231C, strain swc5, hits give low values 0.0648 | locus YBR279W, strain paf1, hits give low values 0.0603 | locus YCL011C, strain gbp2, hits give low values 0.0571 | locus YCL016C, strain dcc1, hits give low values 0.0644 | locus YCL029C, strain bik1, hits give low values 0.0625 | locus YCL069W, strain vba3, hits give low values 0.0622 | locus YCR088W, strain abp1, hits give low values 0.0643 | locus YDL005C, strain med2, hits give low values 0.0757 | locus YDL035C, strain GPR1, hits give low values 0.0496 | locus YDL040C, strain nat1, hits give low values 0.0609 | locus YDL074C, strain BRE1, hits give low values 0.0748 | locus YDL101C, strain DUN1, hits give low values 0.0607 | locus YDL134C, strain PPH21, hits give low values 0.0511 | locus YDL185W, strain tfp1, hits give low values 0.0604 | locus YDL192W, strain arf1, hits give low values 0.0619 | locus YDR001C, strain nth1, hits give low values 0.064 | locus YDR069C, strain doa4, hits give low values 0.0614 | locus YDR101C, strain arx1, hits give low values 0.0604 | locus YDR137W, strain rgp1, hits give low values 0.0888 | locus YDR150W, strain NUM1, hits give low values 0.0581 | locus YDR159W, strain sac3, hits give low values 0.0841 | locus YDR162C, strain NBP2, hits give low values 0.0464 | locus YDR195W, strain ref2 0.118 | locus YDR297W, strain sur2, hits give low values 0.0582 | locus YDR318W, strain mcm21, hits give low values 0.064 | locus YDR334W, strain swr1, hits give low values 0.0646 | locus YDR335W, strain msn5, hits give low values 0.0695 | locus YDR388W, hits give low values 0.0563 | locus YDR392W, strain spt3, hits give low values 0.0734 | locus YDR502C, strain sam2, hits give low values 0.0661 | locus YEL003W, strain gim4, hits give low values 0.0532 | locus YEL037C, strain rad23, hits give low values 0.0595 | locus YEL061C, strain CIN8 (second series), hits give low values 0.0644 | locus YEL061C, strain CIN8, hits give low values 0.0486 | locus YER015W, strain faa2, hits give low values 0.0637 | locus YER016W, strain bim1, hits give low values 0.0578 | locus YER110C, hits give low values 0.0806 | locus YER111C, strain swi4, hits give low values 0.076 | locus YER155C, strain BEM2 (second series), hits give low values 0.094 | locus YER155C, strain BEM2, hits give low values 0.0723 | locus YER167W, strain BCK2, hits give low values 0.0497 | locus YFR010W, strain ubp6, hits give low values 0.0687 | locus YGL078C, strain dbp3, hits give low values 0.0682 | locus YGL086W, strain mad1, hits give low values 0.0595 | locus YGL167C, strain pmr1, hits give low values 0.0737 | locus YGL173C, strain kem1, hits give low values 0.0684 | locus YGL227W, strain vid30, hits give low values 0.0677 | locus YGL240W, strain doc1, hits give low values 0.0722 | locus YGL248W, strain PDE1, hits give low values 0.046 | locus YGL253W, strain hxk2, hits give low values 0.0586 | locus YGR078C, strain PAC10, hits give low values 0.0495 | locus YGR135W, strain pre9, hits give low values 0.0649 | locus YGR252W, strain gcn5, hits give low values 0.186 | locus YHR013C, strain ard1, hits give low values 0.104 | locus YHR027C, strain rpn1, hits give low values 0.0596 | locus YHR030C, strain SLT2, hits give low values 0.0501 | locus YHR079C, strain IRE1 (second series), hits give low values 0.0563 | locus YHR094C, strain hxt1, hits give low values 0.0602 | locus YHR129C, strain ARP1, hits give low values 0.056 | locus YHR142W, strain chs7, hits give low values 0.0762 | locus YHR200W, strain rpn10, hits give low values 0.0647 | locus YIL066C, strain RNR3, hits give low values 0.0516 | locus YIL073C, strain SPO22, hits give low values 0.118 | locus YIL125W, strain kgd1, hits give low values 0.0601 | locus YIR030C, strain dcg1, hits give low values 0.0565 | locus YJL092W, strain hpr5, hits give low values 0.0615 | locus YJL095W, strain BCK1 (second series), hits give low values 0.0566 | locus YJL095W, strain BCK1, hits give low values 0.0546 | locus YJL115W, strain asf1, hits give low values 0.0797 | locus YJL129C, strain trk1, hits give low values 0.0818 | locus YJL134W, strain LCB3, hits give low values 0.0495 | locus YJL154C, strain vps35, hits give low values 0.0615 | locus YJL164C, strain tpk1, hits give low values 0.0597 | locus YJL166W, strain qcr8, hits give low values 0.0614 | locus YJL168C, strain set2, hits give low values 0.062 | locus YJL187C, strain SWE1 (second series), hits give low values 0.0475
